Test results as given in PubChem BioAssay (NCI).
About 83,000 compounds went through this panel and 20% of them were active in at least one assay; those are over-represented in the sample as a whole.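 Testing used 96-well plates and a 48-hour single-concentration exposure. Example: -40 means 40% of the starting cells died.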 A number with no mark means an inactive call. Activity calls are given as the source filed them. Rule for the calls: active = growth percent below 10; inactive = the rest.

How the values were obtained:
Assay in all cases: NCI-60 one-dose screen, 48 h (100 = growth as untreated, 0 = no growth, -100 = all killed)
Settings in all cases: 10 µM unless noted
NCI-H23 lung = system: NCI-H23 lung
NCI-H226 lung = system: NCI-H226 lung
NCI-H322M lung = system: NCI-H322M lung
HOP-62 NSCLC = system: HOP-62 NSCLC
NCI-H460 lung = system: NCI-H460 lung
HOP-92 NSCLC = system: HOP-92 NSCLC
A549/ATCC NSCLC = system: A549/ATCC NSCLC
COLO 205 colon = system: COLO 205 colon
DU-145 prostate = system: DU-145 prostate
K-562 leukemia = system: K-562 leukemia
MALME-3M melanoma = system: MALME-3M melanoma
MDA-MB-231 breast = system: MDA-MB-231 breast
RXF 393 renal = system: RXF 393 renal
SF-268 CNS = system: SF-268 CNS
SF-295 CNS = system: SF-295 CNS
SF-539 CNS = system: SF-539 CNS
UACC-257 melanoma = system: UACC-257 melanoma
M14 melanoma = system: M14 melanoma
786-0 renal = system: 786-0 renal
NCI-H522 lung = system: NCI-H522 lung

Structure (SMILES) | growth (NCI-H23 lung) | growth (NCI-H226 lung) | growth (NCI-H322M lung) | growth (HOP-62 NSCLC) | growth (NCI-H460 lung) | growth (HOP-92 NSCLC) | growth (A549/ATCC NSCLC) | growth (COLO 205 colon) | growth (DU-145 prostate) | growth (K-562 leukemia) | growth (MALME-3M melanoma) | growth (MDA-MB-231 breast) | growth (RXF 393 renal) | growth (SF-268 CNS) | growth (SF-295 CNS) | growth (SF-539 CNS) | growth (UACC-257 melanoma) | growth (M14 melanoma) | growth (786-0 renal) | growth (NCI-H522 lung)
S=c1[nH]nc(-c2cc3ccc2CCc2ccc(cc2)CC3)n1-c1ccccc1 | 98% | 107% | 96.4% | 106% | 99.6% | 98.4% | 93.1% | 106% | 101% | 87% | 100% | 95% | 129% | 113% | 91.7% | 110% | 103% | 97.2% | – | –
CN1CCN(Cc2ccc(NC(=O)c3cncc(C#Cc4cnc(N)c5cnccc45)c3)cc2C(F)(F)F)CC1 | 4.51% (active) | -28.4% (active) | 13% | -23.7% (active) | -9.5% (active) | -58.6% (active) | 20% | -20.2% (active) | 10% | 1.52% (active) | -75.6% (active) | -61.2% (active) | -48.3% (active) | 16.5% | 8.91% (active) | -73.8% (active) | -1.75% (active) | -41.6% (active) | 23.1% | –
COc1cccc(-c2cc3c(O)cc(C#N)cc3[nH]2)c1 | 92.5% | 101% | 85.4% | 108% | 96.9% | 113% | 94.6% | 115% | 101% | 82.5% | 100% | 73% | 112% | 98.9% | 90.6% | 85.5% | 86.9% | 86.6% | 90.5% | –
CCCCCCCCCCCCNC(=O)[C@H]1CSC(c2cc(Br)cs2)N1 (stereo not given in full) | 18.1% | 10.4% | 54% | -97.5% (active) | -48.4% (active) | 61.7% | 71% | 108% | -48.2% (active) | -47.2% (active) | 13.1% | -77.9% (active) | -60% (active) | -72.4% (active) | 36% | -66.3% (active) | -22.3% (active) | -83.5% (active) | 38.3% | –
Cc1nc2c3c(ncn2n1)Oc1c(c(=O)[nH]c2ccccc12)C3c1ccc(Cl)cc1 (stereo not given) | 103% | 98% | 100% | 87.3% | 101% | 74.2% | 97.4% | 107% | 112% | 94.3% | 105% | 87.9% | 113% | 85.7% | 96.2% | 93.4% | 105% | 105% | – | 87.6%
CC1(c2ccc(Cl)cc2)OC(=O)CC(=O)O1 | 95.9% | 104% | 109% | 102% | 110% | 103% | 99.1% | 109% | 108% | 113% | 89% | 98.2% | 113% | 100% | 120% | 102% | 109% | 101% | 111% | –
CC(=O)Oc1csc(N(C(C)=O)c2cccc(C(F)(F)F)c2)n1 | 94.7% | 93.3% | 99% | 94.4% | 102% | 45.7% | 92.3% | 107% | 99.2% | 105% | 88.8% | 71.9% | 103% | 88.9% | 96.5% | 91% | 88.5% | 77.7% | – | 83.1%
CCN1CCN(CC(=O)N2c3cccc4cccc(c34)N(C(=O)CN3CCN(CC)CC3)C2c2cn(-c3ccccc3)nc2-c2cccc([N+](=O)[O-])c2)CC1 | 13.7% | -28.3% (active) | 25.3% | 0.226% (active) | -37.9% (active) | 61.4% | 12.9% | -66.9% (active) | 28.3% | -52.9% (active) | -91.3% (active) | -66.1% (active) | 3.79% (active) | 16.6% | -50.3% (active) | -89.2% (active) | -83.1% (active) | -81.6% (active) | – | -64.7% (active)
O=C(CSc1nc2ccccc2[nH]1)c1ccc(N2CCOCC2)cc1 | 92.9% | 97.6% | 99.5% | 104% | 104% | 104% | 102% | 117% | 107% | 99.5% | 100% | 103% | 98.1% | 103% | 96.8% | 100% | 102% | 106% | 96.4% | –
Cc1ccc(CSC(=N)N)cc1C | 108% | 104% | 111% | 110% | 109% | 67.4% | 103% | 107% | 108% | – | 111% | 99.2% | 103% | 104% | 111% | 114% | 119% | 105% | 103% | –
Clc1cccc(-c2cc(-c3ccc4c(c3)OCCO4)[nH]n2)c1 | 40% [25 µM] | 34.8% [25 µM] | 37.2% [25 µM] | 26.6% [25 µM] | 12.1% [25 µM] | 55.4% [25 µM] | 41.2% [25 µM] | 11.9% [25 µM] | 38.8% [25 µM] | 12% [25 µM] | 35.4% [25 µM] | 32.4% [25 µM] | 8.25% [25 µM] (active) | 53.2% [25 µM] | 29% [25 µM] | 33.6% [25 µM] | 74% [25 µM] | 25% [25 µM] | 56.8% [25 µM] | –
Cc1nn(-c2ccc([N+](=O)[O-])cc2)c2ncnc(NCCc3ccccc3)c12 | 95.9% | 97.8% | 116% | 102% | 91.6% | 91.3% | 99.8% | 104% | 110% | 76.8% | 121% | 102% | 102% | 94.7% | 111% | 99.5% | 106% | – | 105% | –
COc1ccc(S(=O)(=O)n2ccc(-c3ccc4c(c3)CCC(C)(C)O4)n2)cc1OC | 56.1% | 59% | 89.5% | 112% | 69.6% | 58.3% | 67.1% | 87.1% | 82.6% | 53% | 114% | 82.5% | 75.1% | 85.3% | 63% | 97.1% | 57.1% | 81.9% | 79.4% | –
CCOC(=O)c1cc(C(=O)c2cc(OC)c(OC)c(OC)c2)n2c1ccc1ccccc12 | 50.2% | 64.7% | 43.1% | 21.6% | 14.9% | 39.1% | 34.4% | -6.61% (active) | 22.1% | 12.3% | 19.9% | 49.8% | -9.46% (active) | 49.6% | 22.4% | -13.4% (active) | 63.6% | 10.7% | – | 2.76% (active)
C=C1CCC2C(C)(CO)C(O)CCC2(C)C1C/C=C1/C(=O)OCC1Oc1ccccc1C (stereo not given) | 94% | 80% | 98.6% | 101% | 104% | 118% | 89.1% | 105% | 82.8% | 30.6% | 109% | 109% | 109% | 102% | 97.6% | 81.1% | 83.5% | 67.1% | 98% | –
O=C(/C=C/c1c[nH]c2ccccc12)c1ccc(O)c(CN2CCN(c3ccc(F)cc3)CC2)c1 | 99.8% | 100% | 103% | 95.9% | 106% | 95.5% | 99.5% | 109% | 107% | 103% | 101% | 98.7% | 108% | 94% | – | 98.3% | 115% | 99.4% | 103% | –
